Measurements as given in the supplement of paper PMC6555819.

Experiments:
Experiment in all cases: PBM binding z-score (relative to random genomic background probes); higher = stronger binding; sequences stand for … in GC…GCGATTGACAGCGTAGAATGAAGG
[1] = tested on: PPARg:RXRa DBDmut IVT, anti-RXR (DBD mutation: RXRa K156A/R161A, NR concentration 270 nM, RXRa partner concentration 90 nM)
Procedure, shortened: (§1)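 On custom Agilent 4×180K arrays, double-stranded probes with 34-nt variable regions carried direct-repeat seeds, single-nucleotide variants, half-site ablations or random human genomic background. Ligand-free nuclear receptor dimers were applied for 1 h, and binding was read with antibodies against each partner (one per run). Binding z-scores come from regression-normalized fluorescence, with the random background probes as reference.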

[2] = tested on: PPARg:RXRa IVT, anti-PPARg (NR concentration 270 nM, RXRa partner concentration 90 nM)
Procedure, shortened: as §1

[3] = tested on: PPARg DBDmut:RXRa IVT, anti-PPARg (DBD mutation: PPARg1 K132A/R137A, NR concentration 270 nM, RXRa partner concentration 90 nM)
Procedure, shortened: as §1

[4] = tested on: PPARg DBDmut IVT, anti-PPARg (DBD mutation: PPARg1 K132A/R137A, NR concentration 270 nM)
Procedure, shortened: as §1

[5] = tested on: PPARg homodimer (NR concentration 180 nM)
Procedure, shortened: as §1

[6] = tested on: PXR:RXRa (NR concentration 270 nM, RXRa partner concentration 90 nM)
Procedure, shortened: as §1

[7] = tested on: PXR homodimer (NR concentration 270 nM)
Procedure, shortened: as §1

[8] = tested on: RARa:RXR (NR concentration 270 nM, RXRa partner concentration 90 nM)
Procedure, shortened: as §1

[9] = tested on: RARa homodimer (NR concentration 270 nM)
Procedure, shortened: as §1

[10] = tested on: RARb:RXRa (NR concentration 270 nM, RXRa partner concentration 90 nM)
Procedure, shortened: as §1

[11] = tested on: RARb homodimer (NR concentration 270 nM)
Procedure, shortened: as §1

[12] = tested on: RARg:RXRa (NR concentration 270 nM, RXRa partner concentration 90 nM)
Procedure, shortened: as §1

[13] = tested on: RARg homodimer (NR concentration 270 nM)
Procedure, shortened: as §1

[14] = tested on: RXRa DBDmut IVT, anti-RXR (DBD mutation: RXRa K156A/R161A, NR concentration 90 nM)
Procedure, shortened: as §1

[15] = tested on: RXRa homodimer (NR concentration 180 nM)
Procedure, shortened: as §1

[16] = tested on: THRa:RXRa (NR concentration 90 nM, RXRa partner concentration 90 nM)
Procedure, shortened: as §1

[17] = tested on: THRa homodimer (NR concentration 90 nM)
Procedure, shortened: as §1

[18] = tested on: VDR:RXRa (NR concentration 270 nM, RXRa partner concentration 90 nM)
Procedure, shortened: as §1

[19] = tested on: VDR homodimer (NR concentration 270 nM)
Procedure, shortened: as §1

| Sequence | PBM binding z-score [1] | PBM binding z-score [2] | PBM binding z-score [3] | PBM binding z-score [4] | PBM binding z-score [5] | PBM binding z-score [6] | PBM binding z-score [7] | PBM binding z-score [8] | PBM binding z-score [9] | PBM binding z-score [10] | PBM binding z-score [11] | PBM binding z-score [12] | PBM binding z-score [13] | PBM binding z-score [14] | PBM binding z-score [15] | PBM binding z-score [16] | PBM binding z-score [17] | PBM binding z-score [18] | PBM binding z-score [19] |
| --- | --- | --- | --- | --- | --- | --- | --- | --- | --- | --- | --- | --- | --- | --- | --- | --- | --- | --- | --- |
| GCGACTGGGGCATCAGCATGTTACCATAACTTAA | 3.55 | 2.94 | -0.0811 | -0.739 | -0.0822 | -0.238 | -0.758 | -0.253 | -0.423 | 0.376 | 0.222 | 0.263 | 0.143 | 0.363 | 0.217 | 0.125 | -0.404 | -0.304 | -0.64 |
| ATATGTAGGTTATCGGGTCATTCCGTTTGCGCAT | 7.56 | 7.62 | 4.25 | 2.25 | 2.58 | 3.12 | 1.27 | 3.83 | 0.962 | 2.65 | 3.06 | 3.32 | 2.35 | 1.67 | 3.38 | 3.36 | 2.82 | 3.86 | 3.21 |
| TCTATTAGTTGATTAGGGGAACCGAAACAGCGGA | 2.55 | 0.819 | 0.627 | 1.48 | 1.45 | 0.576 | 0.595 | 0.544 | 2.06 | 0.416 | 0.155 | 0.431 | 0.32 | 1.67 | 0.729 | 0.257 | 0.319 | 0.739 | 0.458 |
| ATCGAAAGGTCGAGGTGTGTATAGAGAAAGGGAA | 0.539 | 1.92 | 1.19 | 0.613 | 1.6 | 2.17 | 0.958 | 3.25 | 1.16 | 4.03 | 2.82 | 4.23 | 4.18 | 0.84 | 4.06 | 2.05 | 0.277 | 2.32 | 0.444 |
| TTACCAAGGTGAATGTCGTTGATCCCTCTGTAGA | 1.97 | 2.48 | 0.0323 | 0.0146 | 0.593 | 0.524 | -0.383 | 1.12 | 0.309 | 1.34 | 0.851 | 0.459 | 0.367 | 0.1 | 0.711 | 1.82 | 0.923 | 0.328 | -0.448 |
| TCATATAGGTAAACAGGTGAAGGTCCGTAAGTTA | 4.86 | 4.7 | 1.09 | 0.987 | 1.53 | 0.741 | 0.241 | 0.898 | 0.337 | 0.842 | 0.91 | 0.737 | 0.389 | 1.36 | 0.85 | 0.707 | 0.377 | 0.989 | 0.32 |
| AGAATGAGGTGATACGTAGATCAGGGAAGAAAGT | 4.06 | 2.23 | 1.58 | 0.564 | 0.0718 | -0.029 | 0.133 | 0.117 | -0.0248 | 0.411 | 0.297 | 0.451 | 0.546 | -0.351 | 0.719 | 1.57 | 0.357 | -0.0206 | -0.382 |
| TCTTGTAGATCAATAGAGGATAAGAAAGTGCGCT | 1.63 | 0.366 | 0.6 | 1.05 | 0.615 | 0.475 | 0.185 | 0.654 | 0.232 | 0.029 | -0.566 | 0.208 | 0.365 | 0.919 | 0.16 | 1.5 | -0.588 | 0.432 | 0.0606 |
| TAGCCTAGGTAATTCAGGGGCCAGTATAGAAAGC | -0.0164 | 0.234 | 0.0188 | -0.116 | -0.334 | -0.507 | -0.545 | -0.256 | -0.299 | 0.0227 | 0.306 | 0.386 | -0.0521 | -0.687 | -0.137 | 0.54 | -0.13 | -0.417 | -0.354 |
| TCATATAGGTAAAAGGTGAGAGTCGGTGTGGTAA | 5.3 | 4.91 | 2.38 | 1.33 | 1.91 | 1.43 | 0.171 | 2.43 | 1.17 | 1.77 | 1.5 | 1.39 | 0.67 | 1.49 | 2.55 | 1.26 | 0.546 | 1.29 | 0.255 |
| ATCGAAAGGCCGTGAGGTGAGTATACAGAAAGGC | -0.822 | 0.492 | 0.487 | 1.17 | -0.238 | 0.0278 | -0.0636 | 0.885 | 0.0649 | 1.68 | 0.911 | 1.47 | 1.42 | -0.765 | 0.904 | 1.93 | 0.902 | -0.0584 | -0.0558 |
| CAGCCTAGGTCTGGGCCAGTATAGGAGGAACGTT | -0.647 | -0.716 | -1.17 | -1.97 | -0.842 | -0.944 | -0.644 | -0.724 | -0.886 | -0.54 | -0.496 | -0.501 | -0.44 | -1 | -0.703 | -0.77 | -1.16 | -0.828 | -0.974 |
| GCTTGTAGATCAAGGTTAAGAGAGACTAAGCTAA | 1.35 | 1.01 | 0.118 | -0.183 | 0.193 | 0.187 | -0.0843 | 0.668 | -0.213 | 0.688 | 0.148 | 0.263 | 0.22 | -0.00641 | 0.438 | 1.2 | -0.0888 | -0.00778 | -0.335 |
| CCTCGGAGGACAACAGGAGGTCAGAGCAGCCAGA | -0.204 | 0.388 | -0.931 | -1.16 | 1.41 | 2.05 | 0.438 | 2.23 | 0.698 | 2.87 | 3.68 | 3.56 | 3.45 | -0.0172 | 2.05 | 2.86 | 1.04 | 1.94 | 1.14 |
| TAGCCTAGGTCATGGGCCAGTATGCCACGCGAAC | 1.9 | 3.62 | -0.369 | 0.218 | 1.49 | 1.42 | -0.923 | 2.53 | -0.739 | 3.93 | 3.09 | 4.15 | 4.47 | 0.363 | 3.54 | 3.07 | 1.16 | 1.98 | 0.214 |
